Experimental data published in PubChem BioAssay AID463173 (ICCB-Longwood Screening Facility, Harvard Medical School, 2010).
Hit rate of the full screen: of about 52,000 compounds, about 1,700 (3.3%) were called active. No stated cut-off is given here; in the data, active means survival mostly below about 52% (no sharp cut-off); inactive means mostly above about 56%. The list comes from a sample in which actives are over-represented; it also holds similar structures and randomly drawn compounds.

These compounds were tested on Wild type (assay: growth inhibition of S. aureus wild type versus tarO mutant, primary screen, teichoic acid synthesis inhibitors, RN4220, OD600 (AID 463173)). Conditions: S. aureus RN4220 wild type/DeltatarO growth, OD600, 18 h, active compounds read low, screened at 18.75 µg/mL (by protocol).

| SMILES | survival |
| --- | --- |
| CCOc1ccc(NC(=O)CCCn2c(C)c3cnn(-c4ccccc4)c(=O)c3c2C)cc1 | 89% (inactive) |
| COc1ccc(OC)c(S(=O)(=O)NCCc2csc(-c3cccc(F)c3)n2)c1 | 135% (inactive) |
| CCn1ccc2c(OCC(=O)Nc3ccc(C(C)=O)cc3)cccc2c1=O | 53% (inactive) |
| COC(=O)Cn1c(C(O)c2ccccc2)nc2ccccc21 (stereo not given) | 97% (inactive) |
| CC(=O)c1ccc(N2CCN(C(=O)CCCn3c(=O)[nH]c4ccsc4c3=O)CC2)cc1 | 66% (inactive) |
| CC1CCN(S(=O)(=O)c2ccc3c(c2)N(CC(=O)N2CCN(c4ccccc4)CC2)C(=O)CO3)CC1 | 87% (inactive) |
| COc1ccc(CNC(=O)CCS(=O)(=O)c2ccc3c(c2)CC(C)N3C(=O)C2CC2)cc1 (stereo not given) | 76% (inactive) |
| COc1cc(-c2nc(-c3ccc4c(c3)[nH]c(=O)n4C)no2)cc(OC)c1OC | 83% (inactive) |
| Cc1ccc(N2CC(NC(=O)c3ccc(S(=O)(=O)N4CCOCC4)cc3)CC2=O)cc1 (stereo not given) | 47% (inactive) |
| CCCCN1C(=O)CN(C2CCCCCC2)C(=O)C1c1ccc(OCCC)c(OC)c1 (stereo not given) | 87% (inactive) |
| CN(C)c1ccc(C(CNS(=O)(=O)c2ccccc2)N2CCc3ccccc32)cc1 (stereo not given) | 80% (inactive) |
| O=C(Cc1ccccc1)NC1CC(=O)N(c2ccccc2)C1 (stereo not given) | 76% (inactive) |
| Cc1ccccc1CN1CCCN(CC(=O)Nc2ccc3c(c2)OCCO3)S1(=O)=O | 72% (inactive) |
| O=C(NCc1ccco1)c1ccc2c(c1)N(Cc1ccc(Cl)cc1)C(=O)c1ccccc1S2=O (stereo not given) | 165% (inactive) |
| COc1ccc(-c2noc(CC(=O)N(C)c3ccccc3F)n2)cc1 | 84% (inactive) |
| O=c1c2sc3ccccc3c2n(Cc2ccccc2F)c(=O)n1CCc1ccccc1 | 86% (inactive) |
| CCCCSCCCNC(=O)c1cc(-c2cccnc2)nc2ccc(S(=O)(=O)N3CCC(C)CC3)cc12 | 89% (inactive) |
| Cc1oc(-c2ccc(C(=O)NCCCOC(C)C)cc2)nc1CS(=O)(=O)c1ccccc1 | -6% (active) |
| O=C(CCc1cn(Cc2ccccc2F)c2ccccc12)NCc1ccc(Cl)cc1 | 81% (inactive) |
| CCCN(CCC)CCNC(=O)c1cc2c(-c3ccccc3F)nn(C)c2s1 | 97% (inactive) |

| SMILES | survival |
| --- | --- |
| Cc1ccc2nc(Cl)c3cc(C(=O)N4CCCCC4C)sc3c2c1 (stereo not given) | 21% (inactive) |
| COc1cccc(C2C(C(=O)Nc3ccc(C)cc3C)=C(C)Nc3c(C(=O)Nc4cccc(C)c4)cnn32)c1OC (stereo not given) | 78% (inactive) |
| Cc1nc2c(C(=O)NCc3ccccc3)c[nH]n2c(=O)c1Cc1ccccc1Cl | 22% (inactive) |
| COc1ccccc1-c1c(C)nn2c(N3CCN(c4ccc(F)cc4)CC3)cc(C)nc12 | 88% (inactive) |
| O=C(CSc1nc2ccsc2c(=O)n1-c1ccc(Br)cc1)NCc1ccccc1 | 80% (inactive) |
| O=C(Nc1ccccc1)c1cn(-c2ccccc2)nc1-c1ccccc1 | 86% (inactive) |
| Cc1nc(N2CCOCC2)c2c(C(=O)NCCc3ccccc3)c(C)oc2n1 | -3% (active) |
| Cc1ccc(C)c(N2CCN(C(c3ccc(F)cc3)c3nnc(-c4ccccc4)o3)CC2)c1 (stereo not given) | 14% (active) |
| COc1cccc(NS(=O)(=O)c2ccc3[nH]cc(C(=O)NCCc4ccc(C)cc4)c(=O)c3c2)c1 | 124% (inactive) |
| COc1cc(NC(=O)CC(C)S(=O)(=O)c2cc3c4c(c2)CCN4C(=O)CC3)cc(OC)c1 (stereo not given) | 76% (inactive) |
| Cc1ccc(NC(=O)c2cc(-c3ccc4c(c3)OCO4)on2)cc1 | 105% (inactive) |
| CCOc1ccc(NC(=O)c2cnn(-c3ccc(C)c(C)c3)c2C2CCN(C(=O)OC(C)(C)C)CC2)cc1 | 89% (inactive) |
| C=C(C)Cn1c(SCC(=O)c2ccccc2)nc2sc3c(c2c1=O)CCCC3 | 84% (inactive) |
| Cc1ccc(CN2CCC(CNC(=O)c3cnn(-c4ccccc4)c3C3CCN(C(=O)OC(C)(C)C)CC3)CC2)cc1 | 73% (inactive) |
| CCc1ccc(C2C(C(=O)Nc3ccccc3OC)=C(C)Nc3c(C(=O)Nc4ccc(C)cc4)cnn32)cc1 (stereo not given) | 74% (inactive) |
| COc1ccccc1CNC(=O)CSc1ncc2c(n1)-c1ccc(Cl)cc1N(Cc1ccccc1)S2(=O)=O | 0% (active) |
| COc1ccc(C2C(C(=O)Nc3ccccc3)=C(C)Nc3c(C(=O)Nc4ccccc4)cnn32)cc1 (stereo not given) | 134% (inactive) |
| CCOC(=O)Cn1c(=O)n(CC2CCCO2)c2nc(-c3ccc(OCC)cc3)nc(C(N)=O)c21 (stereo not given) | -4% (active) |
| CCC(=O)C1=C(c2cccc([N+](=O)[O-])c2)N(C(=O)CC)n2c(nnc2C2CCCCC2)S1 | 63% (inactive) |
| COc1ccc(-n2cc(C(=O)Oc3cc(C)cc(C)c3)c3ccccc3c2=O)cc1 | 153% (inactive) |

| SMILES | survival |
| --- | --- |
| CCc1nn(CC(=O)NCc2cccc(OC)c2)c(=O)c2cc3cc(F)ccc3n12 | 69% (inactive) |
| Cc1cccc(/C=N/NC(=O)c2ccccn2)c1O | 18% (inactive) |
| CCn1c(C(=O)NCc2ccccc2Br)cc2oc3ccccc3c21 | 36% (inactive) |
| COc1ccc(-c2cc(C(=O)Nc3c(C)n(C)n(-c4ccccc4)c3=O)no2)cc1 | 73% (inactive) |
| Cc1c(Cl)cccc1NC(=O)C(CCS(C)(=O)=O)N1Cc2ccccc2C1=O (stereo not given) | 74% (inactive) |
| CC(=O)c1sc(NC(=O)c2c(-c3ccccc3)c(-c3ccccc3)nn(C)c2=O)nc1C | 54% (inactive) |
| Cc1cccc(OCC(=O)Nc2ccc(Cl)c(-c3nc4ncccc4o3)c2)c1C | 38% (inactive) |
| Cc1cccc(N2CCN(c3nc4ccccc4c4nnc(C)n34)CC2)c1C | 98% (inactive) |
| CCn1c(O)c(C=Nc2cccc(O)c2)sc1=S | 115% (inactive) |
| COc1ccccc1CNC(=O)c1cccn1-c1nnc(N2CCCCC2)s1 | 10% (active) |
| COc1ccccc1N1CCN(C(=O)CCn2cnc3onc(-c4ccc(F)cc4)c3c2=O)CC1 | 87% (inactive) |
| CCC(C)NC(=O)C1CCN(S(=O)(=O)c2ccc3c(ccn3CC)c2)CC1 (stereo not given) | 0% (active) |
| COc1ccccc1CNC(=O)CCC1N=C2c3ccccc3N=C(SCc3ccc(Cl)cc3)N2C1=O (stereo not given) | 0% (active) |
| COc1ccc(C(=O)c2sc(Nc3cc(Cl)ccc3C)nc2N)cc1OC | 129% (inactive) |
| Cc1ccc2c(c1)N(C(=O)N1CCC(C(=O)Nc3cccc(F)c3)CC1)CCO2 | 70% (inactive) |
| COc1ccc(C(=O)NNc2ncnc3c2cnn3-c2ccc(C)cc2C)cc1 | -3% (active) |
| Fc1ccc(Nc2ncnc3c2nc2n3CCCCC2)c(F)c1 | 14% (active) |
| COc1ccccc1OCC(=O)N1CCC(c2nc3ccccc3o2)CC1 | -12% (active) |
| Cc1ccc(NC(=O)N2CCN(C(=O)c3nsc4ccccc34)CC2)cc1C | -6% (active) |
| COc1ccccc1CNC(=O)CC(c1ccc(C)cc1)N1Cc2ccccc2C1=O (stereo not given) | 60% (inactive) |
